Test results reported in the supplement of paper PMC10498489.
About 330 (14%) of roughly 2,300 compounds showed activity.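 Rule for the calls: active = median modified Z-score above 1.96; inactive = 1.96 or below.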 Only a sample is shown.

Tested on: HepG2 Srxn1-GFP reporter cells (+30 nM CDDO-Me)
Test: Srxn1-GFP intensity median modified Z-score relative to plate median; higher = stronger NRF2 / oxidative stress reporter activation, active = hit call of the paper
Conditions: 10 µM; exposure time: 24h
Outline: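 The per-plate modified Z-score of GFP intensity, taken as a median across replicates, is what each value represents. Three replicate plates of HepG2 Srxn1-GFP BAC reporter cells were exposed for 24 h to an NRF2 activator at 30 nM combined with compound at 10 μM (≤0.1% DMSO). Cytoplasmic GFP per cell was read from confocal images, excluding any with under 100 cells, and scaling used 1.4826 × median absolute deviation.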

Structure (SMILES)	Srxn1-GFP intensity median modified Z-score
CC(=O)OC1C[C@@]2(C)C(C[C@@H](O)C3[C@]2(C)CC[C@H]2[C@H](C)[C@H](O)CC[C@]32C)C1=C(CCC=C(C)C)C(=O)O (some centres not stated) [euspeclibcmpd136]	-0.739 (inactive)
CC[C@]1(O)CC2CN(CCc3c([nH]c4ccccc34)[C@@](C(=O)OC)(c3cc4c(cc3OC)N(C=O)[C@H]3[C@@](O)(C(=O)OC)[C@H](OC(C)=O)[C@]5(CC)C=CCN6CC[C@]43[C@@H]65)C2)C1 (some centres not stated) [euspeclibcmpd836]	27.5 (active)
CC(NC(CCc1ccccc1)C(=O)O)C(=O)N1Cc2ccccc2CC1C(=O)O (configuration not stated) [euspeclibcmpd841]	-0.626 (inactive)
CCC(CCC(C)[C@H]1CCC2C3CC=C4C[C@@H](OC(C)=O)CC[C@]4(C)C3CC[C@@]21C)C(C)C (some centres not stated) [euspeclibcmpd1595]	-0.573 (inactive)
CC=C(C1=CC(=O)C(OC)=CC1=O)c1ccccc1 [euspeclibcmpd1693]	3.26 (active)
O=C(c1ccc(OCCN2CCCCC2)cc1)c1c(-c2ccc(O)cc2)sc2cc(O)ccc12 [euspeclibcmpd831]	-0.702 (inactive)
COc1cccc(-c2cc(=O)c3cc(OC)ccc3o2)c1 [euspeclibcmpd1659]	-0.339 (inactive)
Cc1cc(C(=O)NCCCn2cncn2)no1	1.31 (inactive)
CCNCC(O)COc1ccc(CCOC)cc1 (configuration not stated)	1.2 (inactive)
C=CC1=C(C)c2cc3[nH]c(cc4[nH]c(cc5nc(cc1n2)=C(C)C5=CCC(=O)O)c(CCC(=O)O)c4C)c(C)c3=CC [euspeclibcmpd1059]	0.562 (inactive)
NCc1ccccc1CC(=O)NC1C(=O)N2C(C(=O)O)=C(CSc3nnnn3CC(=O)O)CSC12 (configuration not stated) [euspeclibcmpd506]	-0.382 (inactive)
CC(C)CCCC(C)C1CCC2C3CC[C@H]4C[C@H](O)CC[C@]4(C)C3CC[C@]12C (stereo partly drawn) [euspeclibcmpd2260]	-0.325 (inactive)
O=C(OCC(O)CO)c1ccccc1N=c1cc[nH]c2cc(Cl)ccc12 (configuration not stated) [euspeclibcmpd1054]	4.38 (active)
O=c1[nH]cnc2[nH]ncc12 [euspeclibcmpd15]	0.378 (inactive)
Cc1cc(=NC(=O)C2C(=O)c3ccccc3S(=O)(=O)N2C)[nH]o1 (configuration not stated) [euspeclibcmpd552]	-0.344 (inactive)
O=c1[nH]c(=O)n([C@H]2C[C@H](O)C(CO)O2)cc1I (some centres not stated) [euspeclibcmpd2208]	0 (inactive)
CCn1cc(C(=O)O)c(=O)c2cc(F)c(N3CCN(C(=O)CCSC)CC3)cc21	0.401 (inactive)
CC(C)=CCCC1(C)C=Cc2c(O)c3c(c(CC=C(C)C)c2O1)OC12C(=CCCC1C(C)(C)O[C@@]2(C=CC(C)C(=O)O)C(=O)O)C3=O (stereo partly drawn) [euspeclibcmpd1701]	6.67 (active)
CN1C(C(=O)N=c2cccc[nH]2)C(=O)c2sccc2S1(=O)=O (configuration not stated) [euspeclibcmpd536]	-0.404 (inactive)
CCCCOc1ccc(OCCCN2CCOCC2)cc1 [euspeclibcmpd396]	2.42 (active)
N=c1c2ccccc2[nH]c2ccccc12 [euspeclibcmpd350]	15 (active)

Structure (SMILES)	Srxn1-GFP intensity median modified Z-score
CCN(CCO)CCCC(C)N=c1cc[nH]c2cc(Cl)ccc12 (configuration not stated) [euspeclibcmpd728]	0.226 (inactive)
C[C@]12CCC3c4ccc(OC(=O)c5ccccc5)cc4CCC3C1CCC2=O (stereo partly drawn) [euspeclibcmpd2153]	-0.646 (inactive)
C=CC[S+]([O-])CC(N)C(=O)O (stereo not drawn) [euspeclibcmpd2346]	-0.228 (inactive)
NCCc1cc[nH]n1 [euspeclibcmpd614]	1.24 (inactive)
CC1=C(CCC(=O)O)c2cc3nc(cc4[nH]c(cc5[nH]c(cc1n2)c(C)c5C(C)O)c(C)c4C(C)O)C(C)=C3CCC(=O)O (configuration not stated) [euspeclibcmpd1687]	8.82 (active)
CC1=C2CC(=O)C=C[C@]2(C)C2C(C1)C1CC[C@](O)(C(=O)COC(=O)CCC(=O)O)[C@@]1(C)C[C@@H]2O (some centres not stated) [euspeclibcmpd2224]	-0.845 (inactive)
CC=C(C1=CC(=O)C(OC)=CC1=O)c1ccc(O)cc1 [euspeclibcmpd1636]	0.385 (inactive)
CC(C)CCCC(C)C1CCC2C3CC[C@H]4CC(=O)CC[C@]4(C)C3CC[C@]12C (some centres not stated) [euspeclibcmpd1405]	-0.338 (inactive)
COc1cc(C)c2c(=O)c(-c3ccccc3)coc2c1 [euspeclibcmpd1711]	0.917 (inactive)
COc1cccc2c(O)c3c(O)c4c(c(O)c3c(O)c12)=C(O[C@H]1C[C@H](N)[C@H](O)[C@H](C)O1)C[C@](O)(C(C)=O)C=4 [euspeclibcmpd83]	0.648 (inactive)
COC(=O)C1=C(C)N=C(C)C(C(=O)OCC(C)C)C1c1ccccc1[N+](=O)[O-] (configuration not stated) [euspeclibcmpd766]	10.8 (active)
Nc1c(Br)cc(Br)cc1CNC1CCC(O)CC1 (configuration not stated) [euspeclibcmpd1118]	-0.575 (inactive)
O=C(O)c1ccccc1 [euspeclibcmpd2047]	0.122 (inactive)
NC(C(=O)C(=O)O)C(O)O (configuration not stated) [euspeclibcmpd1337]	-0.207 (inactive)
Cc1cc(-c2ccc(N=Nc3ccc4c(S(=O)(=O)O)cc(S(=O)(=O)O)c(N)c4c3O)c(C)c2)ccc1N=Nc1ccc2c(S(=O)(=O)O)cc(S(=O)(=O)O)c(N)c2c1O [euspeclibcmpd2073]	-1.03 (inactive)
OCCN1C[C@@H](O)[C@@H](O)C(O)C1CO (some centres not stated) [euspeclibcmpd679]	0.73 (inactive)
CCC1(O)C=C(OC2CC(N(C)C)C(O)C(C)O2)c2c(cc3c(O)c4c(O)ccc(O)c4c(O)c3c2O)C1C(=O)OC (configuration not stated) [euspeclibcmpd1939]	97.7 (active)
CCOC(=O)C(CCc1ccccc1)NC(C)C(=O)N1Cc2ccccc2CC1C(=O)O (configuration not stated) [euspeclibcmpd521]	0.162 (inactive)
CC(=O)OC1CC(OC(C)=O)C2(C)C(CC(OC(C)=O)C3(C)C2CCC2(C)C(c4ccoc4)OC(=O)C4OC423)C1(C)C (stereo not drawn) [euspeclibcmpd1940]	0.483 (inactive)
CO[C@@]1(NC(O)=c2sc(=C(C(N)=O)C(=O)O)s2)C(=O)N2C(C(=O)O)=C(CSc3nnnn3C)CSC21 (some centres not stated) [euspeclibcmpd474]	-0.0789 (inactive)
CC(O)=NO [euspeclibcmpd970]	-0.0555 (inactive)
